Test systems include HCT-15 colon; HT29 colon; SNB-75 CNS; SNB-19 CNS; U251 CNS; PC-3 prostate; SK-MEL-5 melanoma; UACC-62 melanoma; LOX IMVI melanoma; SK-MEL-28 melanoma.
Holding throughout (assay): NCI-60 one-dose screen, 48 h (100 = growth as untreated, 0 = no growth, -100 = all killed)
Settings in all cases: 10 µM unless noted

Molecules are shown by their SMILES. This is part of a sample that, as a whole, favours compounds with a hit. Of some 83,000 tested, about 20% had one in any assay.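 48-hour exposure, single concentration, 96-well plates; percent growth endpoint where 0 means no net growth. Active: below 10.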 A number with no mark means an inactive call. Active and inactive are the calls of the source.

With `NS(=O)(=O)c1ccc(NCC(=O)Nc2ccc(-c3nc4ccccc4s3)cc2)cc1`, the growth is 46.6% with HCT-15 colon; 74.5% with HT29 colon; 69.5% with SNB-75 CNS; 74.3% in the test with SNB-19 CNS; 71.3% in the test on U251 CNS; 64.7% in the test with PC-3 prostate. Also, the growth is 71.3% with SK-MEL-5 melanoma, 38% in the test on UACC-62 melanoma, 13.1% in the test on LOX IMVI melanoma and 99.4% with SK-MEL-28 melanoma.
As to `CCN(Cc1ccc(CN(CC)C(=O)C(Cl)(Cl)Cl)cc1)C(=O)C(Cl)(Cl)Cl`, the growth was 94.2% with HCT-15 colon; 77.5% in the test on HT29 colon; 87.7% with SNB-75 CNS; 106% in the test on SNB-19 CNS; 91.6% in the test on U251 CNS; 64.9% in the test on PC-3 prostate. Further, the growth was 71.2% with SK-MEL-5 melanoma, 82.7% in the test with UACC-62 melanoma, 78.3% in the test on LOX IMVI melanoma and 96.2% with SK-MEL-28 melanoma.
For `Cc1ccc2nc(-c3c(CCCO)noc3N)[nH]c(=O)c2c1`, the growth in the test on HCT-15 colon was 105%; with HT29 colon, 113%; in the test with SNB-75 CNS, 82.2%; in the test with SNB-19 CNS, 113%; in the test on U251 CNS, 99.6%; with PC-3 prostate it was 96%. Moreover, the growth is 99.6% with SK-MEL-5 melanoma, 104% in the test with UACC-62 melanoma, 100% in the test with LOX IMVI melanoma and 112% in the test with SK-MEL-28 melanoma.
In the case of `Cc1cc2c(c(=O)o1)C(c1ccc(OC(=O)N3CCOCC3)cc1)C(C#N)=C(N)O2` (stereo not given), the growth in the test with HCT-15 colon was 101%; with HT29 colon it was 104%; in the test with SNB-75 CNS, 95.6%; with SNB-19 CNS, 101%; in the test on U251 CNS it was 100%; with PC-3 prostate, 103%. Further, the growth with SK-MEL-5 melanoma is 103%; with UACC-62 melanoma it was 108%; with LOX IMVI melanoma, 96.4%; in the test on SK-MEL-28 melanoma, 110%.
`CC1Cc2c(N(C)C)ncnc2N(C)c2ccc(O)cc21` (stereo not given): the growth was 50.5% with HCT-15 colon; 97.8% in the test on HT29 colon; 72.9% with SNB-75 CNS; 83.1% in the test on SNB-19 CNS; 78.9% in the test with U251 CNS; 72.9% in the test on PC-3 prostate. The growth was 82.9% in the test with SK-MEL-5 melanoma, 81.2% in the test with UACC-62 melanoma, 86.2% with LOX IMVI melanoma and 98.6% with SK-MEL-28 melanoma.
As to `CCCCCCC[C@@H](O)CC(=O)N[C@H](CCCCN)C(=O)N[C@H](Cc1c[nH]c2ccccc12)C(=O)NC(CCCCN)C(=O)N[C@H](CC(C)C)C(=O)N[C@H](Cc1ccccc1)C(=O)N[C@H](CCCCN)C(=O)N[C@H](CCCCN)C(=O)N[C@H](CC(C)C)C(=O)N1CCCC1C(=O)N[C@H](CCCCN)C(=O)N[C@H](Cc1ccccc1)C(=O)N[C@H](CC(C)C)C(=O)N[C@H](Cc1c[nH]cn1)C(=O)N[C@H](CC(C)C)C(=O)N[C@H](C)C(=O)N[C@H](CCCCN)C(=O)N[C@H](CCCCN)C(=O)N[C@H](Cc1ccccc1)C(=O)O` (stereo not given in full), the growth was -40.3% (active) in the test on HCT-15 colon; -52.7% (active) in the test with HT29 colon; -62.3% (active) in the test on SNB-75 CNS; -46.4% (active) with SNB-19 CNS; -60.5% (active) with U251 CNS; -55.3% (active) in the test with PC-3 prostate. Further, the growth with SK-MEL-5 melanoma was -25.7% (active); in the test on UACC-62 melanoma, -39.2% (active); in the test on LOX IMVI melanoma it was -38.6% (active); with SK-MEL-28 melanoma it was -39.8% (active).
`CC1(C)OC2COC3(C(=O)O)OC(C)(C)OC3C2O1` (stereo not given): the growth in the test on HCT-15 colon is 98.8%; in the test on HT29 colon, 99.8%; in the test with SNB-75 CNS, 87.2%; with SNB-19 CNS, 92.1%; in the test with U251 CNS, 102%; in the test on PC-3 prostate, 100%. The growth in the test on SK-MEL-5 melanoma was 102%; in the test on UACC-62 melanoma, 97.7%; in the test with LOX IMVI melanoma, 95.6%; in the test on SK-MEL-28 melanoma, 107%.
As to `Nc1cccc2c1CN(C1CCC(=O)NC1=O)C2=O` (stereo not given), the growth in the test with HCT-15 colon is 105%; in the test with HT29 colon, 101%; in the test with SNB-75 CNS it was 88.4%; in the test with SNB-19 CNS, 88.9%; in the test on U251 CNS it was 97%; with PC-3 prostate, 91%. Also, the growth is 103% in the test on SK-MEL-5 melanoma, 114% in the test on UACC-62 melanoma, 99.8% in the test on LOX IMVI melanoma and 111% in the test on SK-MEL-28 melanoma.
For `O=S(=O)(NCCCNc1nccc(-c2c(-c3ccc(F)c(O)c3)nc3sccn23)n1)c1ccc(Cl)cc1`, the growth is 82.7% in the test with HCT-15 colon; 70.1% with HT29 colon; 122% with SNB-75 CNS; 115% in the test on SNB-19 CNS; 84.5% in the test with U251 CNS; 58.7% in the test on PC-3 prostate. Besides, the growth was 47.2% in the test on SK-MEL-5 melanoma, 6.74% (active) with UACC-62 melanoma, 45.5% in the test with LOX IMVI melanoma and 23.3% in the test on SK-MEL-28 melanoma.
Regarding `COC(=O)c1ccc2nc(-c3cc4ccccc4n3C)n(CCCCOc3cc4c(cc3OC)C(=O)N3CCC[C@H]3C=N4)c2c1`, the growth with HCT-15 colon was -19% (active); in the test with HT29 colon, -53.7% (active); in the test with SNB-75 CNS, -79.5% (active); in the test on SNB-19 CNS it was 11.3%; with U251 CNS, 1.02% (active); with PC-3 prostate, -6.81% (active). The growth with SK-MEL-5 melanoma is -75.6% (active); in the test with UACC-62 melanoma, -95.9% (active); in the test on LOX IMVI melanoma, -54.7% (active); with SK-MEL-28 melanoma it was -57.1% (active).
On to `Nc1cc2c(cc1N)-c1cc(N)c(N)cc1C2`, for which the growth in the test with HCT-15 colon was 97.4%; in the test with HT29 colon, 107%; with SNB-75 CNS, 79.9%; with SNB-19 CNS it was 107%; with U251 CNS, 99.1%; in the test with PC-3 prostate, 80.5%. Besides, the growth with SK-MEL-5 melanoma is 101%; with UACC-62 melanoma it was 99.9%; in the test on LOX IMVI melanoma it was 94%; with SK-MEL-28 melanoma it was 115%.
For the molecule `COc1cc(OC)cc(-c2n[nH]nc2-c2ccc3c(c2)OCO3)c1`, the growth in the test with HCT-15 colon is 25.7%; in the test with HT29 colon, 1% (active); with SNB-75 CNS, -8.14% (active); in the test with SNB-19 CNS, 45.1%; with U251 CNS, 7.92% (active); in the test on PC-3 prostate it was 19.4%. For the same molecule, the growth is 20.2% in the test on SK-MEL-5 melanoma, 27.5% in the test with UACC-62 melanoma, 34.4% in the test with LOX IMVI melanoma and 32% in the test with SK-MEL-28 melanoma.
As for `CCOC(=O)CC(C#N)(CC(=O)OCC)C(=O)OCC`, the growth with HCT-15 colon is 99.4%; with HT29 colon it was 125%; in the test with SNB-75 CNS, 89.7%; in the test on SNB-19 CNS, 111%; in the test with U251 CNS, 94.8%; with PC-3 prostate it was 89.2%. The growth is 98% in the test with SK-MEL-5 melanoma, 97.7% with UACC-62 melanoma, 103% in the test on LOX IMVI melanoma and 98% in the test on SK-MEL-28 melanoma.

(Values after PubChem BioAssay (NCI).)
